In the library only some 1.7% were active in any assay of this set; here they are far more common.
TRPML1 agonist = qHTS for Agonists of the Human Mucolipin Transient Receptor Potential 1 (TRPML1); Mucolipin-1 (Homo sapiens), Q9GZU1; TRPML1-expressing cells, Ca2+ dye fluorescence, FDSS; activation, % (concentration not given with the values); hit rate 0.12% among 410,000; AID 624414, 2012; in the data active = activation above about 50%; also: 0% is about no effect
Target sequence (Q9GZU1 whole entry, looked up): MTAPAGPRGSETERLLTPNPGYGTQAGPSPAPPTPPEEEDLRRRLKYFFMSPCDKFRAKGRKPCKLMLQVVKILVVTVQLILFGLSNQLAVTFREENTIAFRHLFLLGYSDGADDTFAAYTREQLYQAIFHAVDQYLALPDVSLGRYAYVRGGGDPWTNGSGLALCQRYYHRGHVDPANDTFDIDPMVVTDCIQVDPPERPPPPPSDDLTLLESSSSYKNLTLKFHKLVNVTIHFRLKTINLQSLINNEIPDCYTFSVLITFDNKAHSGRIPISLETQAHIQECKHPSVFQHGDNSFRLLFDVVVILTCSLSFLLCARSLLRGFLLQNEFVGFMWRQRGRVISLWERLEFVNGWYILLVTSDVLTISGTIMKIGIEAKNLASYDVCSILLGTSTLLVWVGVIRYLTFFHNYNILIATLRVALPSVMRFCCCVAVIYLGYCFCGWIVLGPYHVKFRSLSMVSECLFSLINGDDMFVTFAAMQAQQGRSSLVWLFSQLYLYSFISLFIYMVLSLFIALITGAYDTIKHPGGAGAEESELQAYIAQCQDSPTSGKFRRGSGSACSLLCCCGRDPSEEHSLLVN
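Cells: TRPML1-DL, 1X Tet inducer, ~16 h at 37 degrees C/5% CO2. Dye: ABD Ca8 no-wash + quencher, 45-90 min RT. Read: 10 s baseline, compound add, 110 s agonist phase; 54-4 EC80 (4uM final), 110 s antagonist phase.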
KCNH2 3.1 inh = qHTS for Inhibitors of KCHN2 3.1: Mutant qHTS. AID 720553, 2013. U2OS KCNH2 3.1, thallium flux FluxOr; hits give low values. hit rate 0.95% among 340,000. activity change, % (tested at about 1.8 µM);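 active = maximum activity change below -70%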;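 also: thallium influx rate constant from kinetic fluorescence after stimulation buffer; % is scaled to controls: 0 for no effect and ±100 for the full control effect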
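Normalized rate constant (relative to positive and negative DMSO controls) derived from a 2 min kinetic fluorescence read after stimulation; U2OS cells expressing the 3.1 isoform via virus at 1.77 x 10^8 /mL.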
TRHR agonist = qHTS for Small Molecule Agonists and Allosteric Enhancers of Human TRH Receptor: Primary Screen for Agonists; Thyrotropin-releasing hormone receptor (Homo sapiens), P34981; TRHR cells, calcium flux fluo-8, FDSS agonist mode; activation, % at 2 µM; hit rate 0.18% among 360,000; AID 493084, 2011; in the data active = activation above about 30%; also: 0% is about no effect
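Fluo-8-loaded TRHR cells; 10 s baseline, compound added, kinetic Ca2+ fluorescence read 1/s, agonist mode.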
TRPML1 blocker = qHTS for Inhibitors of the Human Mucolipin Transient Receptor Potential 1 (TRPML1); activity change, negative = inhibition, % (concentration not given with the values); AID 624415, 2012; hit rate 0.02% among 390,000; Mucolipin-1 (Homo sapiens), Q9GZU1; TRPML1-inducible cells, Ca2+ dye fluorescence, FDSS; hits give low values; inhibition of EC80 agonist-evoked calcium signal; in the data active = activity change below about -50%;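 also: stimulus is agonist 54-4 at its EC80 concentration; % is scaled to controls: 0 for no effect and ±100 for the full control effect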
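Calcium fluorescence in TRPML1-DL cells induced overnight with Tet: a 110 s read after compound pin addition, then a 110 s antagonist read after challenge with 54-4 at 4 uM final (EC80).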
hERG WT inh = qHTS for Inhibitors of KCHN2 3.1: Wildtype qHTS | Voltage-gated inwardly rectifying potassium channel KCNH2 (Homo sapiens), Q12809 | U2OS, BacMam KCNH2, thallium flux FluxOr; hits give low values | activity change, % at 1.84 µM | hit rate 0.37% among 340,000 | AID 720551, 2013;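 active = maximum activity change below -70%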; also: % is scaled to controls: 0 for no effect and ±100 for the full control effect
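U2OS cells were transduced with wild-type KCNH2 virus (2.03 x 10^8 / mL) for 4 h at room temperature, then cultured overnight at 37 C. Thallium flux was read with FluxOr dye. Rate constants were normalized to DMSO controls.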
TRHR PAM = qHTS for Small Molecule Agonists and Allosteric Enhancers of Human TRH Receptor: Primary Screen for Enhancers. Thyrotropin-releasing hormone receptor (Homo sapiens), P34981. TRHR cells, fluo-8 calcium fluorescence, EC20 TRH enhancement. enhancement, % at 2 µM. hit rate 0.66% among 360,000; in the data active = enhancement above about 30%; also: 0% is about no effect
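Enhancer read-out: after compound pinning and an initial kinetic agonist-mode read, an EC20 of TRH (10 nM final) was injected and fluo-8 calcium signal (Ex 480/Em 530) followed at 1 s/cycle for 100 cycles in TRHR-expressing cells.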
* hit, by the source's call; i = inactive; ? = inconclusive; · = not tested or not shown.

SMILES	TRPML1 agonist	KCNH2 3.1 inh	TRHR agonist	TRPML1 blocker	hERG WT inh	TRHR PAM
CCCCn1c(N)c(N(CC(C)C)C(=O)COC(=O)c2ccccc2NCCO)c(=O)[nH]c1=O	0	8	0	-5	-6	-1
COc1ccc(S(=O)(=O)N2CCc3ccccc32)cc1C(=O)Nc1ccc(NC(C)=O)cc1	0	-27	·	-6	-5	·
Cc1cc(N2C3CCC2CC(O)(c2ccc(F)cc2)C3)nc(-c2ccccc2)n1 (centres undefined)	4	-72*	2	28	11	3
CC(=O)N1C=Cc2c(c(C)c3c([nH]c4ccccc43)c2C)C1	·	·	-2	·	·	-1
COc1ccc(C2c3[nH]c4ccccc4c3CCN2Cc2cccn2-c2ncccn2)cc1C (centres undefined)	0	-79*	6	-3	?	-1
O=C(COC(=O)c1ccc(Cl)c(S(=O)(=O)N2CCN(c3ccc(F)cc3)CC2)c1)Nc1cccc(Cl)c1	1	-82*	0	-4	-16	-6
COc1ccccc1CNC(=O)CN1C(=O)NC2(CCCc3sccc32)C1=O (centres undefined)	-1	10	0	6	-236*	11
CN(C)CCn1c(=O)n(Cc2ccccc2)c(=O)c2c3c(sc21)CCCCC3	-1	8	-2	-17	29	11
Cc1ccc(N=C(NO)c2cnccc2C(F)(F)F)c(C)c1	0	1	0	-4	-1	32*
CCSC1=NSC2=NC(=O)/C(=C\c3coc4ccccc4c3=O)C(=N)N12	77*	-1	179*	-1	-4	52*
CC(CC(=O)NCc1ccc(Cl)cc1)c1ccccc1 (centres undefined)	·	-18	0	·	-3	34*
C[C@H](CO)N1C[C@H](C)[C@@H](CN(C)Cc2ccccc2)Oc2ccc(NC(=O)Cn3cnnn3)cc2C1=O	0	8	·	-8	6	·
c1ccc(C2=Nn3c(nnc3-c3n[nH]c4c3CCC4)SC2)cc1	2	-27	0	9	0	1
Cc1ccc(/C=N/n2c(-c3cccnc3)n[nH]c2=S)s1	0	4	-2	-22	5	9
O=C(O)[C@H]1CCCC[C@H]1C(=O)Nc1ccc(Nc2ccccc2)cc1	-1	-1	0	2	-15	0
C=CCc1ccccc1OCC(O)CN(CC)CC (centres undefined)	-1	11	0	-8	24	5
CCOC(=O)c1cc2n(c1/N=C/N(C)C)-c1ccccc1C2=O	?	7	85*	-22	-4	-2
CC(C)(C)OC(=O)NCC(=O)NNC(=O)c1nc2ccccc2[nH]1	·	·	1	·	·	2
Cc1ccc(CN2CCN(Cc3cccn3-c3ccccn3)CC2CCO)cc1 (centres undefined)	0	-72*	-1	-1	-76*	-1
Cc1cc(-c2ccccc2)nc(=O)[nH]1	0	-192*	0	-7	-167*	-2
COCCNC(=O)C1CCN(S(=O)(=O)N2CCC3(CC2)OCCO3)CC1	0	-200*	0	3	-8	5
COc1ccc(-c2cc3ccc(O)cc3oc2=O)cc1OC	7	-10	-1	-2	1	31*
Cc1ccc(C(=O)NCC(c2ccco2)N2CCc3ccccc32)cc1C (centres undefined)	0	7	1	11	-3	-7
COc1cc(OC)cc(C(=O)Nc2nnc(NC(=S)Nc3ccccc3)s2)c1	0	3	1	-11	-14	36*
Cc1ccc(NC(=O)NC(=O)c2cnccc2C(F)(F)F)c(C)c1	1	0	0	2	-1	4
SMILES	TRPML1 agonist	KCNH2 3.1 inh	TRHR agonist	TRPML1 blocker	hERG WT inh	TRHR PAM
CCc1ccc2nc3n[nH]c(N)c3cc2c1	-1	-4	-1	-6	2	6
Cc1ccc(NS(=O)(=O)c2c(C(=O)N3CCCC3)c(C)n(C)c2C)cc1	-1	11	0	-20	4	0
NC(=O)C1(c2ccccc2)CCCN1C(=O)c1ccccc1Br (centres undefined)	4	-1	0	-20	14	36*
Cc1ccc2oc(=O)cc(CN3CCN(C/C=C/c4ccccc4)CC3)c2c1	1	-102*	0	11	-7	-3
O=C(Oc1ccc(C(=S)N2CCOCC2)cc1)c1ccc([N+](=O)[O-])cc1[N+](=O)[O-]	0	-6	1	10	-8	0
O=C(NCc1ccccc1CN1CCCC1)C1CCN(C(=O)c2ccc(F)cc2)CC1	0	-2	1	-3	24	1
Fc1c(CSC(=S)N2CCOCC2)cccc1CSC(=S)N1CCOCC1	0	-196*	0	87	-152*	3
CN(C)CCN1CCN(C2CN(Cc3ccccc3)S(=O)(=O)C2)CC1 (centres undefined)	0	·	·	·	·	·
Cc1cc(C)c(C)c(S(=O)(=O)N2CCN(S(=O)(=O)c3ccc4c(c3)OCCO4)CC2)c1C	·	·	2	·	·	1
COc1ccc(-n2[nH]c(C)cc2=O)cc1	-1	10	0	-14	12	33*
COc1ccc(C(=O)C(C)OC(=O)CNC(=O)C2CCCCC2)cc1 (centres undefined)	-1	-13	·	5	-4	·
Cc1c(C(=O)N(C)C)c2cc(Cl)ccc2n1O	0	-3	0	7	i	-2
Cc1c(NS(=O)(=O)c2cccc(C(=O)Nc3cccc(F)c3)c2)c(=O)n(-c2ccccc2)n1C	0	-6	0	6	-3	0
O=C1CCN(Cc2ccc(O)cc2)CCN1[C@H](CO)c1ccccc1	0	-118*	0	-24	-3	6
O=C(CN(C(=O)CCC(=O)Nc1ccccn1)c1ccc(F)cc1)NCc1ccco1	1	20	-2	23	-7	-10
CC1CCN(c2nnc(-c3cccs3)c3ccccc23)CC1	0	-85*	0	52	-3	-5
COC1=CC(=Cc2c(N)n3nc(CC(=O)N4CCOCC4)sc3nc2=O)C=C(OC)C1=O	6	-14	0	-11	-3	8
CC1CCN(S(=O)(=O)c2ccc(C(=O)NCc3cccnc3)cc2)CC1	-1	3	0	-10	-263*	-5

Screening data: PubChem, National Center for Advancing Translational Sciences (NCATS)
